# AI-2 QS modul – Vibrio harveyi AI-2 quorum sensing modulators, primary screen, JMH597 strain, luminescence/OD600 ratio | activity change, % at 7.5 µM | Vibrio harveyi JMH597 AI-2 luminescence/OD600 ratio, 9 h; active compounds read low; strain lacks LuxN and CqsS sensors; 0 = neutral-control median | 300,000 compounds, 0.4% hits; in the data active means activity change below about -75%, passing the limit was not always enough;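 further: luminescence divided by OD600 gain over 9 h not by final OD600 alone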
# PvdQ inh – P. aeruginosa PvdQ acylase inhibitors, primary screen, biochemical, fluorescence, plate reader and imaging, single point; purified PvdQ acylase; inhibition, % at 10 µM; 340,000 compounds, 0.063% hits; in the data active means inhibition above about 30%, passing the limit was not always enough;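 further: 0% = vehicle neutral wells and 100% = reference inhibitor wells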
# ERp5 block – inhibitors of ERp5-driven insulin aggregation, primary screen, biochemical, turbidity, absorbance 650 nm, single point | Protein disulfide-isomerase A6 (Homo sapiens), Q15084 | 90 min | inhibition, % at 9.99 µM | 350,000 compounds, 0.05% hits;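 active means mean replicate inhibition above about 25%, with every replicate also reaching it, limit read from the data, passing the limit was not always enough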
# Target sequence (Q15084 whole entry, looked up): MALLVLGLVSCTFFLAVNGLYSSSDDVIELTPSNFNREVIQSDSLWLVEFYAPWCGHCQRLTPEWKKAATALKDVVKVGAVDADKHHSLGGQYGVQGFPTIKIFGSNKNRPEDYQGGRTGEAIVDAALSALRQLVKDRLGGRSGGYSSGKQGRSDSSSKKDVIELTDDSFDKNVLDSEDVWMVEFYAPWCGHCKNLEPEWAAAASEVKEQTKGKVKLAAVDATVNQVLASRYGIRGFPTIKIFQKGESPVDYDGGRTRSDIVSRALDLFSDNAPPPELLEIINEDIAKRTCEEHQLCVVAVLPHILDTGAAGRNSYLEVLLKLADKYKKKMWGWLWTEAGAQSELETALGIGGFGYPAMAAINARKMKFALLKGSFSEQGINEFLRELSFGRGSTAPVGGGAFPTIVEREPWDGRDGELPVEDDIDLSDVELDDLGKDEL
# Vif inh – HIV Vif self-association inhibitors, primary screen, imaging, HEK293T, single point | HEK293T cells, Vif self-association by quenched fluorescence, 24 h | inhibition, % at 7.49 µM | 340,000 compounds, 0.35% hits | AID 602346, 2012; in the data active means inhibition above about 50%, passing the limit was not always enough
# PDI turbidity – inhibitors of human PDI, primary screen, biochemical, turbidity, single point, plate reader. Protein disulfide-isomerase (Homo sapiens), P07237. PDI insulin aggregation turbidity, A650, 90 min. inhibition, % at 10 µM. 350,000 compounds, 0.052% hits. AID 588391, 2011;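 active means mean inhibition across replicates of 30% or more, whatever share of single replicates reach that level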
# Active calls of the source: *; ? = inconclusive; nt = no result shown. In the library only some 0.64% were active in any assay of this set; here they are far more common.
SMILES,AI-2 QS modul,PvdQ inh,ERp5 block,Vif inh,PDI turbidity
COc1ccc(OCc2nnc(SCC(=O)Nc3cccc(Cl)c3)o2)cc1,35,1,-1,51*,18
C[C@@H]1CCCCO[C@@H](CN(C)Cc2ccc(C(=O)O)cc2)[C@H](C)CN([C@H](C)CO)C(=O)c2cc(NC(=O)c3ccccc3)ccc2O1,nt,nt,-11,nt,nt
CCCCc1ccc(-c2csc(/C(C#N)=C\c3ccco3)n2)cc1,8,14,2,51*,10
COc1cccc2c1O/C(=N\O)C(C(=O)Nc1ccc(C)cc1)C2 (stereo not given),-89*,-13,4,-9,-3
Nc1nnc(SCCOc2cccc(Br)c2)s1,-79*,-6,nt,2,5
Cc1c([N+](=O)[O-])cc(S(=O)(=O)Nc2ccncc2)cc1[N+](=O)[O-],19,-15,0,66*,9
CN1CCN(C(=O)C[C@@H]2C[C@@H]3c4cc(NC(=O)C5CCOCC5)ccc4O[C@@H]3[C@H](CO)O2)CC1,nt,nt,37*,nt,nt
COCC#Cc1cnc2c(c1)C(=O)N([C@H](C)CO)C[C@H](C)[C@@H](CN(C)Cc1ccccc1F)O2,nt,nt,-2,nt,nt
N#Cc1ccc(CSc2nnc(-c3cccs3)n2-c2ccccc2)cc1,9,-3,nt,55*,-1
Cc1noc(C)c1S(=O)(=O)Nc1ccc2c(c1)CC(=O)N([C@@H](C)CO)C[C@H](C)[C@H](CN(C)S(=O)(=O)c1ccccc1)O2,nt,nt,-1,nt,nt
COc1cccc(NC(=O)Nc2ccc3c(c2)C(=O)N(C)[C@@H]2CC[C@@H](CC(=O)NCCc4ccccc4)O[C@@H]2CO3)c1,nt,nt,-3,nt,nt
CCOC(=O)c1oc2ccccc2c1CN1CC(C)OC(C)C1 (stereo not given),12,-9,-1,-1,-64
COC(=O)C1=NNC(C(=O)c2ccco2)C1c1ccc(OC)cc1 (stereo not given),6,-6,?,52*,6
Cn1c(=O)[nH]c(=O)c2c1nc([N+](=O)[O-])n2Cc1ccccc1,50,-11,3,99*,5
CN(C)C(=O)C[C@H]1C=C[C@@H](NC(=O)C2CC2)[C@H](CO)O1,nt,nt,-5,nt,nt
COc1cccc(-n2nnc(S(=O)(=O)c3ccc(C)cc3)c2N)c1,-92*,-9,-6,-3,-2
CCN1/C(=C\C(=S)Nc2ccccc2)Sc2ccccc21,2,-10,-3,-19,-7
CC(C)NC(=O)Nc1ccc2c(c1)C(=O)N([C@H](C)CO)C[C@@H](C)[C@@H](CN(C)S(=O)(=O)c1ccc(Cl)cc1)OCCCC[C@@H](C)O2,nt,nt,0,nt,nt
Cc1ccc(N(C(=O)c2csnn2)C(C(=O)NC2CCCC2)c2ccccn2)cc1 (stereo not given),9,-13,5,56*,-2
Cc1cc(NC(=O)CCSc2ccccc2)ccc1Br,-87*,8,nt,4,-5
COC(=O)c1ccc(NC(=S)NC2CCCCC2)cc1,25,-8,nt,-6,-18
O=S(=O)(c1ccc(Cl)cc1)c1snnc1-c1ccccc1,3,22,nt,94*,8
C/C(CCc1ccc2c(c1)OCO2)=N\NC(=O)c1ccccc1,11,-5,-8,2,-4
O=C(C[C@@H]1CC[C@H](NC(=O)C2CCC2)[C@H](CO)O1)NC1CCCCC1,nt,nt,-1,nt,nt
C=C(C)n1c(=O)n(Cc2ccc(C)cc2)c2ccccc21,2,-13,-1,69*,-6
SMILES,AI-2 QS modul,PvdQ inh,ERp5 block,Vif inh,PDI turbidity
Cc1ccc(NC(=O)CCN2C(=O)C3CCCCC3C2=O)c(O)c1 (stereo not given),14,-12,3,11,1
COc1ccc(CC(=O)OCC(=O)Nc2cccc(Cl)c2)cc1,-71,6,-2,-1,2
NC(=S)NN=C(c1ccc(F)cc1)C1CC1,nt,-8,2,70*,-2
C=CCn1c(O)c(C2=c3ccccc3=NC2=O)s/c1=N/c1nccs1,33,-7,-3,88*,-4
COc1ccc(NC(=O)C2Cc3cccc(OC)c3O/C2=N\O)cc1 (stereo not given),-54,-7,5,18,1
CCC(=O)Nc1ccc(C(=O)OCc2ccc(Cl)c(Cl)c2)cc1,30,0,-70,-2,-20
COc1cc(/C=C(/C#N)C(=O)NC(C)c2ccccc2)cc(OC)c1O (stereo not given),14,0,-1,54*,-5
N#C/C(=C\c1ccco1)c1nc2ccccc2s1,11,?,nt,nt,2
COc1ccc(S(=O)(=O)NCCOc2ccc(Cl)cc2)cc1,nt,-7,-8,7,-3
CC(=O)N1Cc2cc(C(=O)NCC(F)(F)F)nc(-c3cccc(-c4cncnc4)c3)c2[C@H]1CCO,nt,nt,-2,nt,nt
CC1(C)CC2CC(C)(CN2Cc2cccc([N+](=O)[O-])c2)C1 (stereo not given),13,1,2,57*,6
CCCNC(=O)C[C@H]1CC[C@@H]2[C@H](COC[C@H](O)CN2C(=O)CC)O1,nt,nt,2,nt,nt
Cn1nc(-c2ccccn2)nc2c(=O)n(C)c(=O)nc1-2,-92*,10,102*,-29,139*
Cc1ccc(CONC(=O)/N=C/N(C)C)cc1,18,-16,nt,63*,1
O=C1CCc2cc(S(=O)(=O)NCc3ccc(Cl)cc3)cc3c2N1CC3,15,-5,2,-3,-5
O=C(NCCc1ccccc1)[C@@H]1[C@@H](CO)[C@@H]2Cn3c(cccc3=O)[C@H]1N2C(=O)C1CCCC1,nt,nt,-3,nt,nt
c1ccc(NCc2nc(-c3ccccc3)no2)cc1,-87*,-7,nt,-1,-1
COc1ccc2c3c(n(C)c2c1)[C@@H](CO)N(Cc1ccccc1F)CC31CN(C(=O)C2CC2)C1,nt,nt,1,nt,nt
O=[N+]([O-])c1c(Nc2ccc(O)cc2)cc(Cl)c2nonc12,-174*,-5,-1,-1,-3
O=C(OCn1ncc(Br)c(Br)c1=O)c1ccc(F)cc1,-81*,-9,nt,nt,-9
O=C(C[C@H]1C[C@@H]2c3cc(NC(=O)C4CCC4)ccc3O[C@@H]2[C@H](CO)O1)NCC(F)(F)F,nt,nt,43*,nt,nt
CCS(=O)(=O)N1CCC2(CC1)CN(CC1CCOCC1)[C@H](CO)c1c2c2ccc(OC)cc2n1C,nt,nt,9,nt,nt
OC[C@H]1[C@@H](c2ccccc2)C2(CN(Cc3ccccc3)C2)N1Cc1ccncc1,nt,nt,2,nt,nt
CN(C)CC/C=C1/c2ccccc2CS(=O)(=O)c2ccccc21,24,-6,7,85*,3
CN(C)C(=O)C[C@@H]1CC[C@@H]2[C@@H](COc3ccc(NC(=O)C4CCC4)cc3C(=O)N2C)O1,nt,nt,9,nt,nt
